High-throughput results (PubChem)
The entries come from a sample that favours hits as a whole.
MBNL1-CUG inh: qHTS Assay for Inhibitors of MBNL1-poly(CUG) RNA binding; TR-FRET MBNL1-His/biotin-(CUG)12 binding, 665/545 ratio; Potency, µM (series often up to 57.5 µM), inactives show at the top dose activity change, negative = inhibition, usual class: inhibitors; 280,000 tested, 0.036% active; active means well fitted inhibition curve with a large enough effect in the signal ratio, with a control signal flat, not every such curve was filed as active; inconclusive means small, poorly fitted or top-dose-only effect, or effect the other way, or a change in a side signal; inactive means no such curve, though single readings can be large or run the other way; the % refers to the signal ratio; further: potency means the concentration at half of the fitted maximal effect; on the % scale 0 is the no-effect control and ±100 the full control effect
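His-tagged MBNL1 binding to biotinylated (CUG)12 RNA was measured by TR-FRET using terbium anti-His antibody (0.055 ng/ul final) and streptavidin-XL665 (5 nM final). Compounds were titrated 92 nM to 58 uM; 60 min at room temperature.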
ClpP mod: qHTS Assay for Activators of ClpP; purified B. subtilis ClpP, FRET peptide cleavage, 20 min; AID 651965, 2013; Potency, µM (series often up to 57.5 µM), for inactives: at the top dose activity change, negative = active; ATP-dependent Clp protease proteolytic subunit (Bacillus subtilis (strain 168)), P80244; 340,000 tested, 1.9% active; active means well fitted falling curve with a large enough effect; inconclusive means small, poorly fitted or top-dose-only effect; inactive means no such curve, though single readings can be large or run the other way; further: potency means the concentration at half of the fitted maximal effect; the source files actives as falling curves though it sought activators and does not explain the sign; nearly all actives have a fitted effect of over 65% in size
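ClpP 10 microg/mL final, pH 8 Tris/KCl buffer with BSA, glycerol, Tween-20; compound pinned in; FRET-FV substrate; RT 20 min; Ex320/Em430; ΔFRET vs ADEP 5.8 microM, DMSO, no enzyme.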
Rango release inh: qHTS Assay for Inhibitors of RanGTP induced Rango (Ran-regulated importin-beta cargo) - Importin beta complex dissociation; 340,000 tested, 0.071% active; AID 540253, 2011; Biochemical FRET Rango-importin beta, RanGTP-induced dissociation; Potency, µM (series often up to 46.1 µM), for the others: at the top dose activity change, negative = inhibition; Snurportin-1 (Homo sapiens) + GTP-binding nuclear protein Ran (Homo sapiens) + Importin …; further: potency means the concentration at half of the fitted maximal effect; % of control where 0% means no effect; nearly all actives have a fitted effect of over 45% in size
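Recombinant Rango FRET biosensor (EYFP–snurportin 1 IBB–cerulean CFP10) at 0.1 uM premixed with 0.25 uM importin beta in PBS, 1 mM DTT, 0.02% Tween-20, 0.1% BSA. Compound added 5 min; RanGTP-RCC1 (0.6 uM Ran, 2 mM GTP, 0.2 uM RCC1) then triggers release, read at 45 min.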
CBFb-RUNX1 inh: qHTS Assay for Compounds Blocking the Interaction Between CBF-beta and RUNX1 for the Treatment of Acute Myeloid Leukemia; 230,000 tested, under 10 active; Potency, µM (series often up to 59.8 µM), for the others: at the highest dose activity, negative = inhibition, usual class: inhibitors; Runt-related transcription factor 1 (Homo sapiens) + Core-binding factor subunit beta …; AlphaScreen CBFb-His/RUNX1-biotin binding, biochemical; active means well fitted curve in the direction sought with a large enough effect; inconclusive means small, poorly fitted or top-dose-only effect, or effect the other way, or another doubt; inactive means no such curve, though single readings can be large or run the other way; further: % of control where 0% means no effect
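Room-temperature protein-protein interaction test with 30 nM each of His-tagged CBF-beta and biotinylated RUNX1, 15 min with compound, then 90 min with nickel plus streptavidin beads. Signal read in AlphaScreen mode.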
Rango complex inh: qHTS Assay for Inhibitors of Rango (Ran-regulated importin-beta cargo) - Importin beta complex formation | Importin subunit beta-1 (Homo sapiens), Q14974 | Rango CFP/YFP FRET sensor + importin beta, 45 min | Potency, µM (titrated, usually from 92.2 µM), for the others: at the highest dose inhibition of complex formation | 340,000 tested, 0.031% active | AID 540263, 2011;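 further: potency means the concentration at half of the fitted maximal effect; 0% = DMSO wells and 100% = buffer wells lacking importin beta; nearly all actives have a fitted effect of over 15% in size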
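FRET biosensor (snurportin 1 IBB flanked by EYFP and cerulean), 50 nM, with compound 5 min, then 0.125 microM importin beta in PBS, 1 mM DTT, 0.02% Tween-20, 0.1% BSA. CFP/YFP ratio read after 45 min at room temperature; pre-read flags interference.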
Starred values were filed as active, the others as inactive; i = inactive; u = inconclusive; x = no result shown; [ ] = remark or other dose. Unless noted, the call rests on the fitted dose curve.

SMILES	MBNL1-CUG inh	ClpP mod	Rango release inh	CBFb-RUNX1 inh	Rango complex inh
Cc1ccc(NC2=CC(=O)c3sc(C)nc3C2=O)cc1	x	x	x	13%	x
Cc1cccc(CSC2=CS(=O)(=O)c3ccccc3N2)c1	-2%	1%	0%	0%	6%
O=[N+]([O-])c1ccc(/C=C2\C=C(C(O)c3ccc([N+](=O)[O-])cc3)c3ccccc32)cc1 (stereo unspecified)	x	-3%	x	x	x
Cc1cnc2c(C)ccc(C)c2c1/C=C/c1ccc(N(C)C)cc1	x	-3%	x	x	x
CCOC(=O)CC1=C(C(=O)OCC)C(c2cc(OC)c(OC)cc2OC)C(C#N)=C(N)O1 (stereo unspecified)	8%	-3%	15µM*	2%	u
CCN(Cc1ccccc1)C(=O)Cn1c(=O)oc2cc(S(=O)(=O)N3CCCCCC3)ccc21	x	0%	x	x	x
CCOC(=O)c1[nH]c2ccc(OC)cc2c1NC(=O)CCN1CCc2ccccc2C1	u	28µM*	-4%	4%	13%
Nc1c(S(=O)(=O)c2ccccc2)c2nc3ccccc3nc2n1/N=C/c1ccco1	80%	11µM*	u	-22%	u
CCn1nc(-c2ccccc2)c(-c2ccccc2)c(C(=O)Nc2ccc(S(N)(=O)=O)cc2)c1=O	x	-1%	x	x	x
Cc1ccc2nc(N(Cc3cccnc3)C(=O)C3CCCCC3)sc2c1	x	-1%	x	x	x
CCOc1ccc(CC(=O)N2CCc3cc(OC)c(OC)cc3C2COc2ccc3c(C)cc(=O)oc3c2)cc1 (stereo unspecified)	x	12%	x	x	x
Cn1cccc1-c1nc2ccccc2n1Cc1ccccc1	0%	28µM*	25%	u	4%
CC(=O)c1cc(C(=O)NC2CCCc3c2cnn3-c2cc(C)cc(C)c2)[nH]n1 (stereo unspecified)	-4%	32µM*	-2%	x	-1%
CCOC(=O)C1CCN(C(=O)c2cnn(-c3ccc(F)cc3)c2-n2cccc2)CC1	x	-4%	x	x	x
CCOc1ccc(S(=O)(=O)N2CC(=O)Nc3ccccc32)cc1C#N	-3%	x	-7%	x	-1%
O=[N+]([O-])c1ccc2c(c1)/C(=C/c1ccc(C=S)cc1)C=C2	x	1%	x	x	x
CCc1nc(N2CCCC2)c(C#N)c2c1CCCC2	2%	20µM*	-16%	4%	-6%
O=c1[nH]c(NCCCO)nc2c1C1(CCCC1)Cc1ccccc1-2	2%	14µM*	1%	3%	2%
O=C(COC(=O)c1n[nH]c2ccccc12)NC(=O)NCc1ccco1	-13%	32µM*	-6%	7%	-4%
CC(=O)c1ccc(NC(=O)c2cnn3c2NC(=C2CC2)C=C3C(F)F)cc1	x	-5%	x	x	x
CCOC(=O)C1CCN(S(=O)(=O)c2ccc(NC(=O)OC)cc2)CC1	-6%	-3%	11%	-1%	-1%
O=C(NC1CCCCCC1)c1ccc2nc3cc(Cl)ccc3c(=O)n2c1	-1%	25µM*	11%	7%	-5%
Cc1[nH]nc2c1-c1nc3ccccc3nc1C(C)(C)C2	22%	14µM*	-14%	5%	1%
CCCC(=O)Nc1ccc(C(=O)N/N=C/c2ccc([N+](=O)[O-])o2)cc1	u	32µM*	0%	-12%	-2%
Cc1csc(NC(=O)CSc2nnc(-c3ccc(S(=O)(=O)N4CCCC4)cc3)o2)n1	10%	28µM*	2%	4%	0%
SMILES	MBNL1-CUG inh	ClpP mod	Rango release inh	CBFb-RUNX1 inh	Rango complex inh
Cc1c(C)c2cc(Cl)c(O)c(CN3CCCC(C)C3)c2oc1=O (stereo unspecified)	27%	6.3µM*	u	0%	u
CNc1ccc(-c2nc3ccccc3s2)cc1	x	x	x	2%	x
Cc1ccc2nnc(Cl)n2n1	-1%	u	-7%	5%	-1%
CCN(C(=O)CSc1nnc(-c2cccs2)n1N)c1c(N)n(Cc2ccccc2)c(=O)[nH]c1=O	x	35µM*	-1%	x	0%
CCOc1ccc(-c2nnn(CC(=O)c3cc(OC)ccc3OC)n2)cc1	3%	32µM*	-12%	28%	4%
Cc1c(C(=O)O)oc2c3c(ccc12)OCCO3	8%	18µM*	0%	1%	4%
N#Cc1cc(-c2ccc(Cl)cc2)cn(Cc2c(Cl)cccc2Cl)c1=O	u	25µM*	-12%	0%	-3%
COc1ccc(CCN2C(=O)c3oc4cc(C)cc(C)c4c(=O)c3C2c2ccc(F)cc2)cc1OC (stereo unspecified)	x	0%	x	x	x
Cc1ccc(-n2ncc3c(NC4CCCCCC4)ncnc32)cc1Cl	x	32µM*	x	x	x
O=C(Nc1nc(-c2ccc(S(=O)(=O)N3CCOCC3)cc2)cs1)c1ccccc1	i	-4%	4%	-7%	u
CCCCCn1c(=O)[nH]c2cc(C(=O)NCCCN3CCCCC3)ccc2c1=O	-40%	28µM*	-3%	16%	5%
Cc1ccc(CNC(=O)C2CC(=O)N(CCC(C)C)C2)cc1 (stereo unspecified)	-8%	1%	u	2%	5%
CCN(CC)C(=O)c1cccc(-c2csc(C(C)(O)c3ccc(F)c(F)c3)n2)c1 (stereo unspecified)	x	0%	x	x	x
COc1cc2[nH]c(=O)n(CCCCCC(=O)NC3CCCC3)c(=O)c2cc1OC	7%	x	22%	x	-1%
CCC(=O)N1CCc2cc(S(=O)(=O)NCCC(=O)Nc3ccc(OC)c(OC)c3)ccc21	x	-1%	x	x	x
CCCN(CC(=O)Nc1ccc(Cl)cc1Cl)C(=O)/C=C/c1cc(OC)ccc1OC	10%	16µM*	2%	-4%	-1%
CC(=O)Nc1ccccc1OCC(=O)NCCc1ccc(Cl)cc1Cl	-8%	32µM*	8%	-4%	-2%
CSc1ccccc1-c1nnc(-c2ccc(Cl)cc2Cl)o1	2%	35µM*	3%	2%	2%
